This is an account of results in PubChem BioAssay (NCATS).

Values joined by “and” are separate entries in the source; they are usually repeats but may differ in a detail not shown here. Equal entries are not always repeated. Inconclusive results are not listed. Active and inactive are the calls of the source. Calls follow the shape of the dose curve; as a rule, active = well fitted cell-killing curve with a large enough effect; inconclusive = small, poorly fitted or top-dose-only effect, or effect the other way; inactive = no such curve, though single readings can be large or run the other way.
Potency is read from the fitted curve at half-maximal effect.

This experiment in a line: Viability qHTS for spleen associated tyrosine kinase inhibitor (SYKi) naive MV4-11 cells (AID 1963823). Also: nearly all actives have a fitted effect of over 40% in size. Conditions: MV4-11 AML viability, CellTiter-Glo luminescence, 72 h; series mostly up to 45 µM; viability (% of control): at the top concentration. In short, it runs like this: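 Viability of MV4-11 AML cells lacking prior SYK inhibitor exposure is scored by CellTiter-Glo luminescence following 72 hr compound incubation at 37 C, 5% CO2, seeded at 500 cells per well.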
On the technique in general: qHTS replaces the single test concentration by a dilution series.
On to `CCOC(=O)[C@H](CCc1ccccc1)N[C@@H](C)C(=O)N1[C@H](C(=O)O)C[C@@H]2CCC[C@@H]21`, for which the “viability (% of control)” value was 74.1% (inactive).
Consider `Cc1c(O)cccc1C(=O)NC(CSc1ccccc1)C(O)CN1CC2CCCCC2CC1C(=O)NC(C)(C)C` (configuration not stated), for which the Potency is 16.6 µM (active).
As to `CC(C)(C)c1ccc(C(=O)CCCN2CCC(OC(c3ccccc3)c3ccccc3)CC2)cc1`, the Potency was 13.3 µM (active).
Regarding `NC12CC3CC(CC(C3)C1)C2`, the Potency entry was “inactive”.
As to `CN1[C@@H]2CCC[C@H]1CC(NC(=O)c1nn(C)c3ccccc13)C2` (some centres not stated), the “viability (% of control)” value was 108% (inactive).
Turning to `CC(=O)Nc1ccc(C(=O)Nc2ccccc2N)cc1`, the Potency was 5.63 µM (active) and 4.68 µM (active).
Consider `Cc1ccc(S(=O)(=O)NC(=O)NN2CCCCCC2)cc1`, for which the “viability (% of control)” value is 74.3% (inactive).
In the case of `Cc1cc(O)c(-c2ccc([C@@H](C)CN(C)C)cc2)c2c1[nH]c(=O)c1sccc12`, the Potency was 0.0184 µM (active).
As for `O=C(/C=C/c1ccc(Cl)cc1)N1CCC2(CC1)CN(Cc1ccc(Cl)c(Cl)c1)C(=O)O2`, the Potency is 18.6 µM (active).
As for `Cn1c([N+](=O)[O-])cnc1COC(N)=O`, the “viability (% of control)” value is 67.5% (inactive).
As to `CNCC(O)c1ccc(O)c(O)c1` (configuration not stated), the “viability (% of control)” value is 73.6% (inactive).
For the molecule `CC(C)N(CCCNC(=O)Nc1ccc(C(C)(C)C)cc1)C[C@H]1O[C@@H](n2cc(Br)c3c(N)ncnc32)[C@H](O)[C@@H]1O`, the Potency was 4.68 µM (active).
For `C[C@H](CN(C)C)Oc1nc(Nc2cc3cccc(Cl)c3cn2)cnc1C#N`, the Potency is 259 nM (active) and 934 nM (active).
Take `CCC1Nc2cc(Cl)c(S(N)(=O)=O)cc2S(=O)(=O)N1` (configuration not stated): the “viability (% of control)” value was 80.1% (inactive).
Turning to `Cc1cc2c(C(C)C)c(O)c(O)c(C=O)c2c(O)c1-c1c(C)cc2c(C(C)C)c(O)c(O)c(C=O)c2c1O`, the Potency is 6.61 µM (active).
Still for that read-out and setting: then `COc1ccc(CCN2CCC(Nc3nc4ccccc4n3Cc3ccc(F)cc3)CC2)cc1`, with 4.22 µM (active); and `COC1CCC(N2C(=O)CNc3ncc(-c4ccc(C(C)(C)O)nc4)nc32)CC1` (configuration not stated), with 5.25 µM (active).
On to `CC(=O)N1CCC[C@H]1C(=O)N[C@@H](Cc1cnc[nH]1)C(=O)N[C@@H](CO)C(=O)N[C@@H](CS)C(=O)N[C@@H](CC(N)=O)C(N)=O`, for which the “viability (% of control)” value is 78.9% (inactive).
`CN1CCN(c2ccc3nc(-c4c(N)c5c(F)cccc5[nH]c4=O)[nH]c3c2)CC1`: the Potency was 0.0116 µM (active).
Still for that read-out and setting: then `OC1(c2ccc(Cl)c(C(F)(F)F)c2)CCN(CCCC(c2ccc(F)cc2)c2ccc(F)cc2)CC1`, with 2.66 µM (active) and 3.66 µM (active).
Regarding `CN1CCCN=C1/C=C/c1cccs1`, the “viability (% of control)” value was 76% (inactive).
Turning to `CCCCCCCCCCCCCCCC[N+](C)(C)CCN(Cc1ccc(OC)cc1)c1ncccn1`, the Potency is 2.66 µM (active).
Regarding `COc1ccc(S(=O)(=O)N(CCO)c2ccccc2CN(C)C/C=C/c2ccc(Cl)cc2)cc1`, the Potency is 4.68 µM (active).
In the case of `COc1ccc(-c2c(C)nn3c(NCCN4CCOCC4)cc(C)nc23)cc1OC`, the Potency was 8.33 µM (active).
Regarding `CCN1CCN(Cc2ccc(Nc3ncc(F)c(-c4cc(F)c5nc(C)n(C(C)C)c5c4)n3)nc2)CC1`, the Potency was 146 nM (active) and 148 nM (active).
With `CCCCCCCCCCCCCCCCCCOCC(O)CO` (configuration not stated), the “viability (% of control)” value is 78% (inactive).
For `CC(C)c1cc(CNc2nc(Nc3cc(C4CC4)[nH]n3)cc(N3CCN(C)CC3)n2)on1`, the Potency is 0.0259 µM (active).
`COc1cc(C(=O)NC2CCCNC2)cc(OC)c1OC` (configuration not stated): the “viability (% of control)” value was 89.8% (inactive).
As to `COc1cc(-c2ccc(=O)[nH]n2)ccc1OC(F)F`, the “viability (% of control)” value is 91.2% (inactive).
For `N=C(N)c1ccc2nc(-c3cc(CC(=O)N[C@@H](CC(=O)O)C(=O)O)cc(-c4cc(S(N)(=O)=O)ccc4O)c3O)[nH]c2c1`, the “viability (% of control)” value was 81.8% (inactive).
For the molecule `C[C@@H](O)[C@@H]1NC(=O)[C@H](CCCCN)NC(=O)[C@@H](Cc2c[nH]c3ccccc23)NC(=O)[C@H](Cc2ccccc2)NC(=O)[C@@H](NC(=O)[C@H](N)Cc2ccccc2)CSSC[C@@H](C(=O)N[C@H](CO)[C@@H](C)O)NC1=O`, the “viability (% of control)” value was 84.6% [at 17.3 µM] (inactive).
Consider `CN1CCC[C@@H]1c1cccnc1`, for which the “viability (% of control)” value is 64.5% (inactive).
Regarding `COc1cc(N2CCN(C)CC2)ccc1Nc1nccc(-c2cn(C)c3cnccc23)n1`, the Potency was 116 nM (active) and 209 nM (active).
As to `COc1cc(Cc2cnc(N)nc2N)cc(OC)c1OC`, the “viability (% of control)” value is 79% (inactive).
Take `O=C(CCCl)NCCc1ccccc1`: the “viability (% of control)” value is 90.8% (inactive).
For `C[C@@H]1C[C@H]2[C@@H]3C[C@H](F)C4=CC(=O)C(Cl)=C[C@]4(C)[C@@]3(F)[C@@H](O)C[C@]2(C)[C@@]1(O)C(=O)CO`, the Potency is 4.73 µM (active).
Consider `CC(C)COC(=O)c1ccc(N)cc1`, for which the “viability (% of control)” value is 75.1% (inactive).
